Screening data (PubChem)
A selection: hits, their analogues and other compounds. The true share with any hit is near 2.4%.
D2 ag-1 – Beta-Arrestin HTS for Positive Allosteric Modulators of the Human D2 Dopamine Receptor: Agonists. D(2) dopamine receptor (Homo sapiens), P14416. DiscoveRx PathHunter D2 beta-arrestin, luminescence, 90 min; 100% = 57 uM dopamine signal. activation, % (no concentration beside the values). 360,000 compounds, 0.084% hits; in the data active = activation above about 40%; inconclusive = between about 15% and that limit
Target sequence (P14416 whole entry, looked up): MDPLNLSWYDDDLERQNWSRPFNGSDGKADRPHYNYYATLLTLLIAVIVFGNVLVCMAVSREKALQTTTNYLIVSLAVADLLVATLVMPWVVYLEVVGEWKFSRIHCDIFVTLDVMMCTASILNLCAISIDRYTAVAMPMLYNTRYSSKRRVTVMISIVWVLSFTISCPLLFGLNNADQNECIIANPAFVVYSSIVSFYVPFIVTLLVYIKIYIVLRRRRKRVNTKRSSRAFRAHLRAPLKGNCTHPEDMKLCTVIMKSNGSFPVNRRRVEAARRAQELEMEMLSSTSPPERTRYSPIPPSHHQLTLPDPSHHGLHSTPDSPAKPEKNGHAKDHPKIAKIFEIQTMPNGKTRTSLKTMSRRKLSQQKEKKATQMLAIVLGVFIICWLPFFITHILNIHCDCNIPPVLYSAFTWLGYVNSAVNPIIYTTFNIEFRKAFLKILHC
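Agonist mode: compounds alone added to overnight-plated D2 PathHunter cells for 90 min at 37 C, with 57 uM final dopamine (EC100) defining full response. Beta-arrestin recruitment detected by chemiluminescent reagent, read after 1 h at ambient temperature.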
D2 antagonist – HTS Assay for Allosteric Antagonists of the Human D2 Dopamine Receptor: Primary Screen for Antagonists; HEK293 TREx D2 cells, calcium flux, dopamine EC80; 340,000 compounds, 2% hits; inhibition, % at 10 µM; D(2) dopamine receptor (Homo sapiens), P14416; in the data active = inhibition above about 30%; inactive = below that, where a call was filed; also: 0% is about no effect
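Antagonism is scored as inhibition of an EC80 dopamine-evoked calcium signal in a force-coupled, tetracycline-inducible HEK293 T-REx D2 line, with compound present 180 s before agonist.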
D2 PAM-1 – HTS Assay for Positive Allosteric Modulators of the Human D2 Dopamine Receptor: Primary Screen for Potentiators; potentiation, % at 10 µM; D(2) dopamine receptor (Homo sapiens), P14416; HEK293 T-REx D2, calcium flux, EC20 dopamine potentiation; 340,000 compounds, 0.34% hits;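 active = potentiation over 3 SD above the plate norm, cut at about 30% in these data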; also: 0% is about no effect
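Potentiation of an EC20 dopamine calcium response is measured in a force-coupled, tetracycline-inducible Hek293 Trex D2 line. Compound-only kinetic reads over 180 s flag agonists before dopamine addition.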
D2 ag-2 – HTS Assay for Allosteric Agonists of the Human D2 Dopamine Receptor: Primary Screen for Agonists; D(2) dopamine receptor (Homo sapiens), P14416; HEK293 T-REx D2 cells, calcium flux agonist mode; activation, % at 2 µM; 340,000 compounds, 0.53% hits; AID 485358, 2010;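 active = activation over 3 SD above normal in the single-dose calcium agonist read, cut at about 30% in these data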; also: 0% is about no effect
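Tetracycline-induced HEK293 Trex cells with D2 receptor force-coupled to calcium signaling, plated overnight at 30 C and loaded with no-wash calcium dye. Calcium flux read kinetically for 180 s after compound addition; responses flag agonists.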
D2 PAM-2 – Beta-Arrestin HTS for Positive Allosteric Modulators of the Human D2 Dopamine Receptor: Potentiators. DiscoveRx D2 beta-arrestin cells, luminescence, 90 min; 100% = 57 uM dopamine signal. potentiation, % (test concentration not listed). 360,000 compounds, 0.23% hits; in the data active = potentiation above about 50%; inconclusive = mostly about 30% to 49%
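D2 cells co-treated with compound plus 50 nM dopamine (EC20) for 90 min at 37 deg C to detect potentiation. Beta-arrestin recruitment was read as enzyme-fragment luminescence after 1 h at ambient temperature. Full response was set by 57 uM dopamine.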
* hit, by the source's call; ? = inconclusive; . = no result shown.

SMILES | D2 ag-1 | D2 antagonist | D2 PAM-1 | D2 ag-2 | D2 PAM-2
CCc1cccc(NC(=O)COC(=O)/C=C/c2cccs2)c1 | -4 | 31* | -7 | 0 | -6
CCN(CC)CCNCC(O)(c1ccc(Cl)cc1)c1ccc(Cl)cc1 | -1 | . | -25 | . | -16
Cc1ccc(CN2CCN(CC(=O)NC(C)CCc3ccccc3)C2=O)cc1 (centres undefined) | -1 | -21 | 30* | -1 | 0
CC(C)NC(=O)C1(c2ccccc2)CCOCC1 | -3 | -26 | 35* | 1 | -16
CCc1ccc(-c2cc(C)no2)cc1S(=O)(=O)NCCCN1CCN(c2ccccc2)CC1 | -3 | 51* | -24 | 72* | -34
Cc1cccc(N(Cc2ccccc2)C(=O)c2ccc(F)c(S(=O)(=O)N3CCOCC3)c2)c1 | 8 | 0 | -2 | 0 | -16
COc1cccc2cc(C(=O)CC3(O)C(=O)N(Cc4ccccc4)c4ccccc43)c(=O)oc12 (centres undefined) | -2 | 5 | 40* | 0 | -1
COc1ccc2c(c1)CC(C(=O)Nc1cc(Cl)ccc1C)CO2 (centres undefined) | . | . | 1 | -1 | .
CN(C)S(=O)(=O)c1ccc(NC=C(C#N)C#N)cc1 | 0 | 2 | -15 | 0 | -4
COc1ccccc1CNC(=O)CCC(=O)N1CC(C)Sc2ccccc21 (centres undefined) | -9 | 32* | -7 | 0 | -11
COc1ccc(C2C(C(N)=O)=C(C)Nc3nc(SCc4ccccc4Cl)nn32)cc1OC (centres undefined) | . | . | 5 | 0 | .
CCc1nnc(NC(=O)COc2ccc3c(c2)OCO3)s1 | 3 | 12 | 30* | 0 | -1
COc1cc(C(=O)OC(C)C(=O)N2CCCC2)cc2c1OCCO2 (centres undefined) | -3 | 67* | 2 | 0 | -4
CCC(Sc1ncc(S(=O)(=O)c2ccc(Cl)cc2)c(=O)[nH]1)C(=O)Nc1ccc(OC)cc1 (centres undefined) | . | . | -7 | 0 | .
CCN1C(=O)CCCc2ccccc21 | 1 | 8 | 6 | 0 | -4
CSc1ncc(C(=O)N2CCN(c3cccc(C(F)(F)F)c3)CC2)c(C)n1 | . | . | -1 | 0 | .
O=C(CSc1nc2c(c(=O)[nH]1)CN(Cc1ccc3c(c1)OCO3)CC2)Nc1ccc(F)c(F)c1 | . | . | -2 | -1 | .
Cc1ccc(-c2nnc(SCC(=O)NCCC(C)C)nc2-c2ccc(C)cc2)cc1 | . | . | 4 | 0 | .
CCOC(=O)c1cc(C)[nH]c(=O)c1C#N | -1 | -17 | 7 | 0 | 62*
CCOC(=O)N1CCc2c(sc3c2c(=O)n(-c2ccc(CC)cc2)c(=O)n3CC(=O)Nc2ccc(C)cc2)C1 | . | . | 2 | 0 | .
COc1ccc(NC(=O)COC(=O)CCCOc2ccc(Cl)cc2Cl)cc1 | 1 | 40* | -20 | 0 | -9
O=S(=O)(Nc1ccc(-c2ccc(N3CCCCC3)nn2)cc1)c1ccc(OC(F)(F)F)cc1 | . | . | 16 | 1 | .
COc1ccc(N(CC(=O)NCCc2ccc(OC)c(OC)c2)S(=O)(=O)c2c(C)noc2C)cc1 | 64* | -12 | -2 | 1 | -2
CCCSc1nnc(Sc2nnnn2-c2ccccc2)s1 | -2 | 44* | 2 | -2 | -12
O=C(CCc1ccc(Oc2cc([N+](=O)[O-])cc([N+](=O)[O-])c2)cc1)N1CCCCC1 | ? | -21 | 9 | -1 | 58*
SMILES | D2 ag-1 | D2 antagonist | D2 PAM-1 | D2 ag-2 | D2 PAM-2
CC(=C/c1ccccc1)/C=N/NC(=O)c1ccccn1 | 0 | 6 | -8 | 0 | -11
O=C(Cc1ccccc1)N1CCN(c2ncccn2)CC1 | 4 | 0 | 1 | 0 | -1
COc1ccc(/C(N)=N/OC(=O)c2ccco2)cc1OC | 10 | -6 | 32* | 0 | 7
O=C1N[C@@H](Cc2ccccc2)C(=O)N2CCCC12 (some centres undefined) | -3 | . | . | . | -6
COc1ccc(Cl)cc1NC(=O)Cn1c(=O)n(Cc2ccc(F)cc2)c(=O)c2cccnc21 | . | . | -3 | 1 | .
Cc1cc(NC(=O)Nc2nc3c(s2)CCCCCC3)ccc1Br | . | . | 10 | 2 | .
CS(=O)(=O)N(CC(=O)NCc1ccccc1)C1CCCCC1 | -4 | 37* | -8 | 0 | -3
Cc1ccc(Cl)cc1NC(=S)N(CCCN1CCN(C)CC1)Cc1cccs1 | -7 | 45* | -30 | 2 | -18
Cc1cc(C)c2ccc(N)nc2c1O | 0 | -14 | -6 | 1 | -11
O=S(=O)(c1ccc(Cl)cc1)N1CCc2ccccc21 | -6 | 1 | 11 | 1 | -1
COc1ccc(Cl)cc1C(=O)NNC(=S)NC(=O)c1ccc(F)c(F)c1 | -4 | 40* | -3 | 30 | -7
Cc1cccc(C(=O)N2CCc3cc(CNC(=O)CCc4ccccc4)ccc32)c1 | . | . | 2 | 1 | .
CCN(CC)S(=O)(=O)c1cccc(NC(=O)COC(=O)C2COc3ccccc3O2)c1 (centres undefined) | 1 | 13 | -9 | -1 | -12
COc1ccc2c(c1)NC1(O)c3ccccc3C(=O)C21O (centres undefined) | -2 | 32* | -8 | 0 | 0
CCc1ccc(CNc2ccc(N3CCN(C(C)=O)CC3)cc2)cc1 | 12 | -2 | 8 | 0 | 81*
CNC(=O)c1c(NC(=O)c2cc(=O)c3cc(C)c(C)cc3o2)sc2c1CCCC2 | . | . | 19 | -1 | .
O=c1c2ccccc2n2c(-c3ccc(Cl)cc3)nnc2n1CCc1ccccc1 | . | . | 13 | -1 | .
COc1ccc(C(=O)NC2CC3CCCC(C2)N3Cc2ccccc2)cc1OC (centres undefined) | -5 | 82* | -31 | 0 | -5
Cc1cc(Cl)ccc1NC(=S)N(CCCN1CCOCC1)Cc1cccs1 | -5 | -8 | 2 | 2 | -24
Cn1c(C(=O)N2CCC(C(=O)N3CCN(Cc4ccc5c(c4)OCO5)CC3)CC2)cc2sccc21 | -2 | -13 | 10 | 5 | -4
O=S(=O)(c1ccc(SCCO)nc1)N1CCCC1 | 0 | 3 | 49* | 1 | 11
CCc1ccc(NC(=O)c2ccc3ncsc3c2)cc1 | . | -7 | -12 | 0 | .
